Assay results: the supplement of paper PMC6555819

Columns and labels:
Assay in all cases: PBM binding z-score (relative to random genomic background probes); higher = stronger binding; sequences stand for … in GC…GCGATTGACAGCGTAGAATGAAGG
[1] = system: FXR:RXRa (NR concentration 270 nM, RXRa partner concentration 90 nM)
In short: (§1)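 On custom Agilent 4×180K arrays, double-stranded probes with 34-nt variable regions carried direct-repeat seeds, single-nucleotide variants, half-site ablations or random human genomic background. Ligand-free nuclear receptor dimers were applied for 1 h, and binding was read with antibodies against each partner (one per run). Binding z-scores come from regression-normalized fluorescence, with the random background probes as reference.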

[2] = system: LXRa:RXRa (NR concentration 270 nM, RXRa partner concentration 90 nM)
In short: as §1

[3] = system: LXRa homodimer (NR concentration 270 nM)
In short: as §1

[4] = system: LXRb:RXRa (NR concentration 270 nM, RXRa partner concentration 90 nM)
In short: as §1

[5] = system: LXRb homodimer (NR concentration 270 nM)
In short: as §1

[6] = system: PPARa:RXRa (NR concentration 270 nM, RXRa partner concentration 90 nM)
In short: as §1

[7] = system: PPARg:RXRa (NR concentration 180 nM, RXRa partner concentration 90 nM)
In short: as §1

[8] = system: PPARg:RXRa 270nM:90nM, anti-RXR (NR concentration 270 nM, RXRa partner concentration 90 nM)
In short: as §1

[9] = system: PPARg:RXRa 30nM:10nM, anti-RXR (NR concentration 30 nM, RXRa partner concentration 10 nM)
In short: as §1

[10] = system: PPARg:RXRa 90nM:30nM, anti-RXR (NR concentration 90 nM, RXRa partner concentration 30 nM)
In short: as §1

[11] = system: PPARg:RXRa DBDmut IVT, anti-RXR (DBD mutation: RXRa K156A/R161A, NR concentration 270 nM, RXRa partner concentration 90 nM)
In short: as §1

[12] = system: PPARg:RXRa IVT, anti-PPARg (NR concentration 270 nM, RXRa partner concentration 90 nM)
In short: as §1

[13] = system: PPARg DBDmut:RXRa IVT, anti-PPARg (DBD mutation: PPARg1 K132A/R137A, NR concentration 270 nM, RXRa partner concentration 90 nM)
In short: as §1

[14] = system: PPARg DBDmut IVT, anti-PPARg (DBD mutation: PPARg1 K132A/R137A, NR concentration 270 nM)
In short: as §1

[15] = system: PPARg homodimer (NR concentration 180 nM)
In short: as §1

[16] = system: PXR:RXRa (NR concentration 270 nM, RXRa partner concentration 90 nM)
In short: as §1

[17] = system: PXR homodimer (NR concentration 270 nM)
In short: as §1

[18] = system: RARa:RXR (NR concentration 270 nM, RXRa partner concentration 90 nM)
In short: as §1

[19] = system: RARa homodimer (NR concentration 270 nM)
In short: as §1

[20] = system: RARb:RXRa (NR concentration 270 nM, RXRa partner concentration 90 nM)
In short: as §1

Sequence | PBM binding z-score [1] | PBM binding z-score [2] | PBM binding z-score [3] | PBM binding z-score [4] | PBM binding z-score [5] | PBM binding z-score [6] | PBM binding z-score [7] | PBM binding z-score [8] | PBM binding z-score [9] | PBM binding z-score [10] | PBM binding z-score [11] | PBM binding z-score [12] | PBM binding z-score [13] | PBM binding z-score [14] | PBM binding z-score [15] | PBM binding z-score [16] | PBM binding z-score [17] | PBM binding z-score [18] | PBM binding z-score [19] | PBM binding z-score [20]
TCTGCTAGGTCAGCGATGGTCAGCTAATCTGCTA | 1.17 | 0.657 | -0.944 | 0.271 | -0.838 | 1.66 | 0.772 | 1.62 | 1.56 | 1.29 | 3.18 | 3.05 | -0.711 | -0.258 | 0.723 | 0.17 | -1.61 | 1.31 | -1.26 | 3.33
ATCGAAAGGTCGACGAGGTGCGTATACACCGTTT | 4.16 | 2.96 | -0.0247 | 2.54 | 0.0651 | 4.07 | 2.24 | 2.73 | 0.695 | 1.53 | 0.356 | 1.41 | 0.639 | -0.109 | 1.06 | 3.37 | -0.325 | 2.45 | -0.212 | 3.79
CCGACTGGGGCAAAGGTTAGCATACTCAGTACGA | 0.945 | 0.762 | -0.315 | 1.27 | -1.29 | 4.88 | 10.7 | 8.69 | 9.08 | 9.54 | 4.94 | 4.9 | -0.151 | -1.37 | 1.58 | 1.47 | -0.542 | 2.78 | -0.0647 | 1.99
TCTGCTAGCTCAGTTGGTCAGCTAACGAGCTGCC | -1.44 | -1.29 | -1.01 | -1.04 | -0.714 | -0.45 | -1.22 | 0.0147 | 0.674 | 0.449 | 0.435 | 0.0097 | -0.882 | -0.216 | -1.73 | -0.874 | -1.69 | -0.998 | -2.24 | -0.575
GCGACGGGGGCAAAGCAGGTTACCATAAGGTTGG | 3.46 | 4.5 | 0.414 | 4.42 | 5.27 | 4 | 1.96 | 3.58 | 1.84 | 3.04 | 2.39 | 4.59 | 4.08 | 8.05 | 1.37 | 3.8 | 1.1 | 2.78 | 0.26 | 2.88
CGAACTAGGTCACTGACAGGACAGTGAATAGTAA | 3.05 | 2.26 | -0.0136 | 1.64 | -0.225 | 4.7 | 7.95 | 6.65 | 3.86 | 6.09 | 8.19 | 8.43 | 0.923 | 0.583 | 1.33 | 1.1 | -0.168 | 1.94 | -0.0785 | 3.9
CCGAGTAGGTTATGGGGCATACAGGCAACGGTGA | 0.216 | 0.557 | -0.0431 | 0.599 | -0.226 | 2.3 | 3.69 | 4.52 | 2.65 | 4.38 | 2.66 | 3.61 | 0.382 | 0.114 | 1.1 | -0.123 | -0.0326 | -0.237 | 0.493 | 0.987
